Measured values published in PubChem BioAssay.
Activity calls are given as the source filed them.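 The calls were made as follows, unless noted: active = normalized viability below 100% at a tested concentration; inactive = the rest.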

Tests used:
[1] = sensitizers of A549 cells to miR-34 induction, primary screen, imaging, A549 dox-inducible miR-34, nuclei and caspase counts (AID 1347080;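 active = compounds whose cell count with miR-34 switched on is under 0.7 times the count with it off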); settings: A549 miR-34 inducible, Hoechst nuclei count, 48 h
[2] = survival rescue of mitochondrial mutant cells in low glucose, primary screen, MELAS cybrids, Rieske KO mouse fibroblasts, CellTiter-Glo (AID 1508586;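 active = mean z-score across replicates of 1.96 or higher in either the MELAS or the Rieske mutant cell line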;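 also: z relative to plate mean and SD of compound and empty wells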)
[3] = ovarian cancer cell viability with rucaparib, profiling panel, oncology-focused library, rucaparib conditional (AID 1508598); settings: patient-derived ovarian cancer cells, CellTiter-Glo viability, 144 h, stronger effect = lower value
[4] = stronger effect = lower value, cell number ratio, induced over uninduced
[5] = measured here: relative caspase fold change +Dox/-Dox
[6] = measured here: total cells with miR-34 induction, stronger effect = lower value
[7] = measured here: total cells without miR-34 induction
[8] = MELAS cybrid survival, CellTiter-Glo 48 h, stronger effect = higher value
[9] = Rieske KO mouse fibroblast survival, CellTiter-Glo 72 h
[10] = at 0.000305 µM, OCI-C5x cells, with rucaparib 10 µM, 100% = cells with rucaparib alone
[11] = at 0.000305 µM, OCI-C5x cells, without rucaparib
[12] = at 0.000305 µM, OCI-P5x cells, with rucaparib 20 µM, 100% = cells with rucaparib alone
[13] = at 0.000305 µM, OCI-P5x cells, without rucaparib
[14] = at 0.00122 µM, OCI-C5x cells, with rucaparib 10 µM, 100% = cells with rucaparib alone
[15] = at 0.00122 µM, OCI-C5x cells, without rucaparib
[16] = at 0.00122 µM, OCI-P5x cells, with rucaparib 20 µM, 100% = cells with rucaparib alone
[17] = at 0.00122 µM, OCI-P5x cells, without rucaparib
[18] = at 0.00488 µM, OCI-C5x cells, with rucaparib 10 µM, 100% = cells with rucaparib alone
[19] = at 0.00488 µM, OCI-C5x cells, without rucaparib
[20] = at 0.00488 µM, OCI-P5x cells, with rucaparib 20 µM, 100% = cells with rucaparib alone
[21] = at 0.00488 µM, OCI-P5x cells, without rucaparib
[22] = at 0.0195 µM, OCI-C5x cells, with rucaparib 10 µM, 100% = cells with rucaparib alone
[23] = at 0.0195 µM, OCI-C5x cells, without rucaparib
[24] = at 0.0195 µM, OCI-P5x cells, with rucaparib 20 µM, 100% = cells with rucaparib alone
[25] = at 0.0195 µM, OCI-P5x cells, without rucaparib
[26] = at 0.0781 µM, OCI-C5x cells, with rucaparib 10 µM, 100% = cells with rucaparib alone
[27] = at 0.0781 µM, OCI-C5x cells, without rucaparib
[28] = at 0.0781 µM, OCI-P5x cells, with rucaparib 20 µM, 100% = cells with rucaparib alone
[29] = at 0.0781 µM, OCI-P5x cells, without rucaparib
[30] = at 0.313 µM, OCI-C5x cells, with rucaparib 10 µM, 100% = cells with rucaparib alone
[31] = at 0.313 µM, OCI-C5x cells, without rucaparib
[32] = at 0.313 µM, OCI-P5x cells, with rucaparib 20 µM, 100% = cells with rucaparib alone
[33] = at 0.313 µM, OCI-P5x cells, without rucaparib
[34] = at 1.25 µM, OCI-C5x cells, with rucaparib 10 µM, 100% = cells with rucaparib alone
[35] = at 1.25 µM, OCI-C5x cells, without rucaparib
[36] = at 1.25 µM, OCI-P5x cells, with rucaparib 20 µM, 100% = cells with rucaparib alone
[37] = at 1.25 µM, OCI-P5x cells, without rucaparib
[38] = at 5 µM, OCI-C5x cells, with rucaparib 10 µM, 100% = cells with rucaparib alone
[39] = at 5 µM, OCI-C5x cells, without rucaparib
[40] = at 5 µM, OCI-P5x cells, with rucaparib 20 µM, 100% = cells with rucaparib alone
[41] = at 5 µM, OCI-P5x cells, without rucaparib

C[C@]12C=CC(=O)C=C1CC[C@@H]1[C@H]2C(=O)C[C@@]2(C)[C@H]1CC[C@@]2(O)C(=O)CO
inactive: fold change [1, 4] 0.899 | z-score [2, 8] -0.304 | viability [3, 10] 112% | viability [3, 11] 111% | viability [3, 14] 111% | viability [3, 15] 107% | viability [3, 18] 107% | viability [3, 19] 102% | viability [3, 22] 110% | viability [3, 23] 102% | viability [3, 26] 109% | viability [3, 27] 101% | viability [3, 30] 120% | viability [3, 34] 111% | viability [3, 38] 115%
8660: cell count [1, 7]
active: viability [3, 12] 93.3% | viability [3, 13] 93.5% | viability [3, 16] 95.9% | viability [3, 17] 93.2% | viability [3, 20] 91% | viability [3, 21] 90.1% | viability [3, 24] 88.4% | viability [3, 25] 84.5% | viability [3, 28] 85% | viability [3, 29] 88.3% | viability [3, 31] 94.4% | viability [3, 32] 85.2% | viability [3, 33] 78.8% | viability [3, 35] 97.7% | viability [3, 36] 85.8% | viability [3, 37] 76.5% | viability [3, 39] 98.1% | viability [3, 40] 75.2% | viability [3, 41] 77.4%
0.898: fold change [1, 5]
7790: cell count [1, 6]
-0.016: z-score [2, 9]

NC(=O)CCCSc1nc(N)nc(-c2c(Cl)cc3c4c(cccc24)COC3)n1
2430: cell count [1, 6]
-2.67: z-score [2, 9]
active: z-score [2, 8] 2.88 | viability [3, 11] 95.8% | viability [3, 16] 98% | viability [3, 17] 96.2% | viability [3, 21] 98.7% | viability [3, 25] 94.9% | viability [3, 27] 98.7% | viability [3, 28] 16.9% | viability [3, 29] 38.5% | viability [3, 30] 74.7% | viability [3, 31] 35.4% | viability [3, 32] 14.5% | viability [3, 33] 8.07% | viability [3, 34] 16% | viability [3, 35] 7.19% | viability [3, 36] 7.31% | viability [3, 37] 5.49% | viability [3, 38] 9.52% | viability [3, 39] 6.09% | viability [3, 40] 4.5% | viability [3, 41] 3.17%
2570: cell count [1, 7]
0.479: fold change [1, 5]
inactive: fold change [1, 4] 0.945 | viability [3, 10] 109% | viability [3, 12] 104% | viability [3, 13] 102% | viability [3, 14] 107% | viability [3, 15] 101% | viability [3, 18] 114% | viability [3, 19] 103% | viability [3, 20] 106% | viability [3, 22] 125% | viability [3, 23] 111% | viability [3, 24] 103% | viability [3, 26] 147%

Cc1[nH]nc2ccc(-c3cncc(OCC(N)Cc4ccccc4)c3)cc12 (stereo not drawn)
0.572: fold change [1, 5]
1330: cell count [1, 7]
-3.52: z-score [2, 9]
1470: cell count [1, 6]
inactive: fold change [1, 4] 1.1 | z-score [2, 8] 1.05

CCCc1ccc(OCC(=O)N(Cc2nc(-c3cccnc3)no2)C(C)C)cc1
6670: cell count [1, 6]
inactive: fold change [1, 4] 0.834 | z-score [2, 8] -0.333 | viability [3, 10] 116% | viability [3, 11] 115% | viability [3, 13] 106% | viability [3, 14] 125% | viability [3, 15] 122% | viability [3, 16] 102% | viability [3, 18] 129% | viability [3, 19] 104% | viability [3, 20] 105% | viability [3, 21] 101% | viability [3, 22] 118% | viability [3, 23] 110% | viability [3, 25] 102% | viability [3, 26] 134% | viability [3, 27] 114% | viability [3, 28] 104% | viability [3, 29] 103% | viability [3, 30] 120% | viability [3, 31] 110% | viability [3, 33] 101% | viability [3, 34] 115% | viability [3, 35] 112% | viability [3, 36] 103% | viability [3, 39] 111% | viability [3, 41] 100%
7990: cell count [1, 7]
0.57: fold change [1, 5]
active: viability [3, 12] 98% | viability [3, 17] 98.6% | viability [3, 24] 97.5% | viability [3, 32] 98.3% | viability [3, 37] 96.3% | viability [3, 38] 99.7% | viability [3, 40] 93.2%
0.238: z-score [2, 9]

Cc1[nH]c(C=C2C(=O)Nc3ccc(S(=O)(=O)N(C)c4cccc(Cl)c4)cc32)c(C)c1C(=O)N1CCN(C)CC1
3230: cell count [1, 7]
active: viability [3, 16] 92.9% | viability [3, 17] 98.8% | viability [3, 20] 89.6% | viability [3, 21] 96.9% | viability [3, 24] 96.9% | viability [3, 25] 94.2% | viability [3, 41] 58.4%
inactive: fold change [1, 4] 0.944 | z-score [2, 8] -0.734 | viability [3, 10] 109% | viability [3, 11] 113% | viability [3, 12] 106% | viability [3, 13] 104% | viability [3, 14] 117% | viability [3, 15] 112% | viability [3, 18] 118% | viability [3, 19] 113% | viability [3, 22] 116% | viability [3, 23] 126% | viability [3, 26] 120% | viability [3, 27] 125% | viability [3, 28] 104% | viability [3, 29] 102% | viability [3, 30] 122% | viability [3, 31] 131% | viability [3, 32] 113% | viability [3, 33] 107% | viability [3, 34] 138% | viability [3, 35] 151% | viability [3, 36] 114% | viability [3, 37] 107% | viability [3, 38] 133% | viability [3, 39] 126% | viability [3, 40] 102%
-1.1: z-score [2, 9]
0.91: fold change [1, 5]
3050: cell count [1, 6]
